UBC9 SUMO inh = inhibitors of human SUMOylation (UBC9) | P63279 | HTRF SUMOylation assay, SAE1/SAE2 + UBC9, in vitro | inhibition, % at 35 µM | 0.36% of 290,000 active; in the data active = inhibition above about 50%, passing the limit was not always enough
Target sequence (P63279 whole entry, looked up): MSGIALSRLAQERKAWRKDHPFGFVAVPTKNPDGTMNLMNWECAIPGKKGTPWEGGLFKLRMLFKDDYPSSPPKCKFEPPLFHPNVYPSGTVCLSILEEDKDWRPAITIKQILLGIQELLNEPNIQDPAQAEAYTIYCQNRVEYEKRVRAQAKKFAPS
PABP FP inh = blocks human PABP binding to poly(A) RNA. P11940. fluorescence polarization. inhibition, % at 35 µM. 1% of 290,000 active. AID 2014;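 note: calls also rest on retests at 20 µM and on dose response follow-up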
ALR inh = human ALR oxidase inhibition via reduced H2O2; purified ALR, DTT oxidation, H2O2 HRP-luminol luminescence; inhibition, % (concentration not given with the values); 3.8% of 290,000 active; AID 485317;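 active = mean replicate inhibition above about 79%, with every replicate also reaching it, limit read from the data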
Target sequence (P55789 whole entry, looked up): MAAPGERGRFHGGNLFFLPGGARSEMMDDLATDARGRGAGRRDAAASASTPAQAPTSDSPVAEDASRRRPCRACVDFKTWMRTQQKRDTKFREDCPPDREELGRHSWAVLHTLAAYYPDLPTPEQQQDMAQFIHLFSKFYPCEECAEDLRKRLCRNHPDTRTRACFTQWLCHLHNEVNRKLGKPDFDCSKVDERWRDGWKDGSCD
PABP1 MLLE inh = inhibitors of microRNA-mediated deadenylation, human PABP1 MLLE binding; P11940; GST-MLLE / FITC-PAM2 fluorescence polarization; inhibition, % at 20 µM; 0.36% of 360,000 active; AID 588489; in the data active = inhibition above about 35%, passing the limit was not always enough;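 note: plate controls were DMSO wells with GST-MLLE for no effect and wells lacking GST-MLLE protein for full effect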
Efflux pump inh = antifungal efflux pump inhibition, Nile Red retention. S. cerevisiae Candida pump triplex. inhibition, % at 10 µM. 0.44% of 330,000 active. AID 485275;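 active = plate passing quality check with inhibition over a set limit, or well fluorescence over plate mean plus 4 SD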;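 note: Nile Red retained in pooled yeast measured as flow cytometry median fluorescence; 0% = buffer negative control and 100% = Enniatin B positive control; higher means more Nile Red kept so more efflux inhibition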
eIF4H inh = inhibitors of RNA binding by human eIF4H | Q15056 | eIF4H fluorescence polarization binding assay | inhibition, % at 35 µM | 0.94% of 290,000 active | AID 2012;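 note: calls also rest on retests at 20 µM and on dose response follow-up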
An asterisk follows results filed as active; ? = inconclusive; . = not tested or not shown; ! = repeats disagree. The list is not random: actives were taken first. Their share in the collection is about 4.7%. Unless noted, the rule behind the calls is not given here.

SMILES	UBC9 SUMO inh	PABP FP inh	ALR inh	PABP1 MLLE inh	Efflux pump inh	eIF4H inh
Cc1ccc(-c2cc(-c3ccccc3)c(C#N)c(N)n2)o1	9	118*	-29	5	0	?
CN(C(=O)CN1C(=O)S/C(=C\c2ccccc2Cl)C1=O)C1CCS(=O)(=O)C1 (stereo not given)	17	-13	-4	12	0	-18
COc1ccc(-c2cc(-c3cccs3)c(C#N)c(SCC(=O)NCc3ccco3)n2)cc1	32	12	-3	8	0	55*
COc1ccc(CC(=O)OCC(=O)NCc2ccc3c(c2)OCO3)cc1OC	.	.	0	-6	0	.
C[C@@H]1O[C@@H](O[C@@H]2[C@@H](O)[C@H](OCCc3ccc(O)c(O)c3)O[C@H](CO)[C@H]2OC(=O)/C=C/c2ccc(O)c(O)c2)[C@H](O)[C@H](O)[C@H]1O	.	.	98*	-11	0	.
Cc1ccc(O)c(-c2cc(-c3ccccc3[N+](=O)[O-])[nH]n2)c1	-12	-9	65	5	0	-11
Cc1ccc(/C=C/C(=O)OCC(=O)NCc2cccs2)o1	.	.	-3	-6	0	.
O=C(Nc1cccc([N+](=O)[O-])c1)c1[nH]ncc1Cl	0	-3	96*	-6	0	-7
Cc1ccc(Cn2nnc3c(=O)[nH]c(C4CCN(S(=O)(=O)c5cc(C)ccc5C)CC4)nc32)cc1	0	0	4	0	0	-7
CC1(C)CC(=O)C2=C(C1)OC1=C(C(=O)CC(C)(C)C1)C2c1ccc(O)c([N+](=O)[O-])c1	20	6	-5	-1	0	-2
Cc1csc(NC(=O)CSc2nc3ccccc3s2)n1	31	-5	97*	14	0	-1
CCOc1cc(-c2ccc(N)c(OCC)c2)ccc1N	9	104*	30	86	0	?
Cc1ccc(-n2c(SCC(=O)N/N=C/c3c(C)nn(-c4ccccc4)c3C)nc3ccccc3c2=O)cc1	12	-11	-14	38*	-12	-4
COC(=O)c1ccccc1N1CCS(=O)(=O)CC1	6	-1	-7	-10	0	-8
CCN(CC(=O)Nc1c(F)cccc1F)C(=O)CNC(=O)c1ccc2c(c1)OCO2	12	58*	-4	6	0	42
Cn1cccc1/C=C1\SC(=S)N(NC(=O)c2ccccc2O)C1=O	-12	62*	3	-136	0	82*
O=C(CCc1nc(-c2ccc(F)cc2)no1)Nc1cccc(C(=O)NC2CC2)c1	.	.	20	3	0	.
Nc1cccc2c(=O)[nH][nH]c(=O)c12	.	.	.	-35	.	.
CCOC(=O)c1ccc(S(=O)(=O)NCCN(CC)CC)cc1	28	2	-7	6	0	-14
NC(c1ccncc1)c1ccc(Cl)cc1 (stereo not given)	.	.	.	-11	.	.
CCC(=O)Nc1ccc2c(c1)C(=O)N(C)C2=O	41	-4	-2	-5	0	-4
COc1ccc(N2CCN(C(c3cccs3)C(C)NC(=O)C(=O)N3CCCCC3)CC2)cc1 (stereo not given)	4	5	98*	-6	0	4
COCCCNC(=O)c1cccn2c(=O)c3cc4ccccc4cc3nc12	73	67*	-23	36	0	20
COc1c(O)cccc1[C@H](O)C1CCN(CCc2ccc(F)cc2)CC1	.	.	10	77*	0	.
C[C@@H]1CN([C@H](C)CO)C(=O)CCCn2nncc2CO[C@H]1CN(C)Cc1ccc(C(F)(F)F)cc1	.	.	.	2	.	.
SMILES	UBC9 SUMO inh	PABP FP inh	ALR inh	PABP1 MLLE inh	Efflux pump inh	eIF4H inh
O=C(CC1CCCC1)N1CCCC(Nc2cccc(F)c2)C1 (stereo not given)	1	6	92*	-3	1	-9
C[C@@H]1C[C@H]2[C@@H]3CCC4=CC(=O)C=C[C@]4(C)[C@@]3(Cl)[C@@H](O)C[C@]2(C)[C@@]1(OC(=O)c1ccco1)C(=O)CCl	.	.	0	-2	0	.
Cc1ccc(NC(=O)CC2OC(=O)c3ccccc32)cc1S(=O)(=O)N1CCCCCC1 (stereo not given)	.	.	-10	14	0	.
CC(=O)Nc1ccc(NCCc2ccco2)cc1	.	.	.	-11	.	.
CC(C)CCNC(=O)c1cc2c(=O)n3ccccc3nc2s1	26	5	2	8	0	5
COc1ccc2nc(NC(=O)CSc3n[nH]c(N)n3)sc2c1	.	.	90*	-35	0	.
COc1cc(N=Nc2ccc(C)cc2S(N)(=O)=O)c(C)cc1N	.	.	.	-6	.	.
CN(CC(=O)Nc1ccc(F)c(F)c1F)C(=O)c1nn(Cc2ccccc2)c(=O)c2ccccc12	.	.	.	-14	0	.
S=c1[nH]c2ccccc2n2c(=S)[nH]nc12	-14	12	99*	41*	0	3
O=C(CSC1=NCCS1)Nc1nc2ccccc2s1	6	-7	90*	42*	0	-10
Nc1c(N(Cc2ccccc2)C(=O)COc2ccc(F)cc2Cl)c(=O)[nH]c(=O)n1Cc1ccccc1	.	.	.	-20	0	.
Cc1cccc(NC(=O)CSc2ncnc3nc[nH]c23)c1	7	0	90*	7	0	-12
CC1CN(C(=O)Nc2ccc3snnc3c2)c2ccccc21 (stereo not given)	-3	-7	94*	-13	0	-15
O=C(c1ccccc1-c1ncc[nH]1)N1CCCC(Nc2ccc(F)cc2)C1 (stereo not given)	4	2	99*	-12	0	-2
CCc1nc2ccc(C(=O)NCCCN3CCCC3=O)cn2c1N(C)Cc1ccc(OC)cc1	.	.	.	-5	.	.
Cn1c(-c2sc3ccccc3c2Cl)n[nH]c1=S	19	-12	97*	-1	0	-8
COC(=O)Cc1c(C)nc2nc(NCc3ccc(Cl)cc3)[nH]n2c1=O	-13	-1	.	3	0	2
CCOC(=O)N/N=C/c1cc(OC)c(O)c(OC)c1	-5	-5	99*	5	0	0
CC(C)c1ccc(C2C3CSCC=C3C(C#N)=C(N)C2(C#N)C#N)cc1 (stereo not given)	9	120*	.	.	0	128*
O=C(CNC(=O)/C=C/c1ccco1)N=Nc1c(O)[nH]c2ccccc12	15	57*	49	9	0	88*
CC(=C\c1ccccc1)/C=C1/SC(=O)N(CCCC(=O)Nc2ccc(C(=O)O)cc2)C1=O	13	11	97*	-3	0	6
Cc1ccc2nc(C)c(C)nc2c1N	-9	2	2	-10	0	-1
Cc1ccc2[nH]cc(CCNC(=O)c3ccco3)c2c1	-4	9	57	3	0	-11

From PubChem BioAssay
